Assay outcomes (PubChem BioAssay)
12-LOX inh: ALOX12 (human) lipoxygenase inhibition; Potency, µM (top dose mostly 108 µM), inactives show at the highest dose activity change, negative = inhibition, actives largely listed as inhibitors; purified 12hLO, xylenol orange hydroperoxide absorbance; actives 1.1% (n = 580,000); P18054; AID 1671190; further: on the % scale 0 is the no-effect control and ±100 the full control effect
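Purified human 12hLO (150 nM final) in 25 mM Hepes, 0.01% Triton X-100, pH 7.0 was preincubated 15 min at room temperature with compound. Then 40 uM arachidonic acid was added, 30 min. Hydroperoxide was read by Fe-XO absorbance ratio 573/405 nm.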
G9a inh: G9a (human) methyltransferase inhibition. actives 8.8% (n = 350,000). G9a H3K9 monomethylation, AlphaScreen, 2 h. Q96KQ7. Potency, µM (series often up to 102 µM), for the others: top-dose activity, negative = inhibition, hits mostly inhibitors; further: on the % scale 0 is the no-effect control and ±100 the full control effect; nearly all actives have a fitted effect of over 75% in size
Target sequence (Q96KQ7 913-1193 limits assumed): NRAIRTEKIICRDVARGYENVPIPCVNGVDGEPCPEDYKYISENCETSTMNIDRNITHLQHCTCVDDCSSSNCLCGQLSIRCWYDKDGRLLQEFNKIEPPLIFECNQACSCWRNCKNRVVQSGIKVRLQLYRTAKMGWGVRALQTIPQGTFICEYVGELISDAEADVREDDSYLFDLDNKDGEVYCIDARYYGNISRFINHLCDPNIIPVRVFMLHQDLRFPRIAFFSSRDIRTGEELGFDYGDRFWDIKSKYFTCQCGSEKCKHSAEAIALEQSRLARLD
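AlphaScreen read-out: biotin-H3K9 peptide (500 nM) methylation by 20 nM enzyme with 20 uM SAM, 2 h at room temperature after 15 min compound preincubation; anti-monomethyl H3K9 antibody plus donor/acceptor beads, 10 min dark.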
GRP78 ERSR act: ER stress response induction in glioma. U87-MG GRP78 promoter luciferase reporter, 16 h. Potency, µM, inactives show at the top dose activation, most hits filed as activators. actives 0.02% (n = 420,000); further: series mostly up to about 76 µM; % of control where 0% means no effect; nearly all actives have a fitted effect of over 35% in size
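Stably transfected U87-MG human glioma cells carrying a GRP78-based luminescent sensor were seeded at 1000 cells/well, pin-dosed with compounds and incubated 16 h. Luciferase reagent was then added, and end-point luminescence was read after 10 min at room temperature.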
Sfp PPTase inh: Sfp phosphopantetheinyl transferase inhibition; actives 3.5% (n = 310,000); AID 1490; Potency, µM, inactives show largest response in the series, negative = inhibition, most hits filed as inhibitors; Biochemical Sfp PPTase activity, qHTS;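 further: the enzyme is Sfp with the accession as filed and its product quenches rhodamine fluorescence; 0% = enzyme reaction without inhibitor and -100% = no enzyme wells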
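Compounds were incubated with enzyme (final 15 nM) for 15 min at room temperature before substrate addition started the reaction. Fluorescence at 525 nm excitation, 598 nm emission was recorded immediately and after 30 minutes.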
VDR inh: blocks the human vitamin D receptor | actives 0.93% (n = 400,000) | VDR-SRC2-3 peptide fluorescence polarization, 2 h | Potency, µM, without a hit: max response, negative = inhibition, most hits filed as inhibitors; further: on the % scale 0 is the no-effect control and ±100 the full control effect
Target sequence (P11473 whole entry, looked up): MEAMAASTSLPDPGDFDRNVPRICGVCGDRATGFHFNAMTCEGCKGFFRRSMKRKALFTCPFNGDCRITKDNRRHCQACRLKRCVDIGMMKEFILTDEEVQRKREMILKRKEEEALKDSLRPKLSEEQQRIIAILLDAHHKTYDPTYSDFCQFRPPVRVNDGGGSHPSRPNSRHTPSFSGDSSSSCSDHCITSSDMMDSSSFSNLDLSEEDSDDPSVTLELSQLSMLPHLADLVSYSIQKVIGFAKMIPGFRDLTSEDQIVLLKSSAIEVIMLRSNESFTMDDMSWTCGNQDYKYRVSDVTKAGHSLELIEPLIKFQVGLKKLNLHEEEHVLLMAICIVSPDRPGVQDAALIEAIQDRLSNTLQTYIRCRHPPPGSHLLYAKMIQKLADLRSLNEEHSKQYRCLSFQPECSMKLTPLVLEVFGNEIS
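Measured by FP: displacement of SRC2-3 coactivator peptide from VDR by library compounds, following a two-hour ambient incubation.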
Active calls of the source: *; u = inconclusive; x = no result given; ! = not confirmed by another sample; [ ] = remark or other dose. The entries come from a sample that favours hits as a whole. The call rests on the fitted dose curve; in most records, active means well fitted curve in the direction sought with a large enough effect; inconclusive means small, poorly fitted or top-dose-only effect, or another doubt; inactive means no such curve, though single readings can be large; an effect the other way counts as inactive or inconclusive. Potency means the concentration at half of the fitted maximal effect.

SMILES | 12-LOX inh | G9a inh | GRP78 ERSR act | Sfp PPTase inh | VDR inh
CCc1ccc(Nc2cc(C(=O)NCCCN3CCOCC3)c3ccccc3n2)cc1 | u | -7% | -3% | 35µM* | 5%
CC(=O)c1c(C)oc2ccc(NS(=O)(=O)c3ccc(O)c(C(=O)O)c3)cc12 | 16µM* | u | 1% | -22% | -17%
COc1ccc(Cc2nnc(Nc3cccc(Cl)c3)[nH]c2=O)cc1OC | -15% | x | x | x | x
C#CC(C)(CC)NC(=O)Cc1cccs1 (configuration not stated) | -6% | x | x | x | x
N#CC1=C(SCC(=O)c2ccccc2)NC2=C(C(=O)CCC2)C1c1ccco1 (configuration not stated) | u | u | -5% | 32µM* | -12%
Cc1ccc(C(=O)NCCn2c(C)cc3ccccc32)cc1 | -7% | x | x | x | x
COC(=O)[C@H]1[C@@H]2C[C@@H]3c4[nH]c5ccccc5c4CCN3C[C@H]2CC[C@H]1O | x | x | -2% | 7% | 17%
O=C(NCc1ccco1)c1cc2cc(Br)ccc2[nH]1 | 32µM* | x | x | x | x
COc1ccc(NC(=O)CSc2ccc(-c3ccco3)nn2)cc1 | u | x | -2% | 32µM* | -16%
OC(CNCc1ccco1)Cn1c2ccc(Br)cc2c2cc(Br)ccc21 (configuration not stated) | 6.3µM* | -1%[59 µM] | 0% | 20µM* | -2%
Cn1nc(C(=O)Nc2cc(-c3cccc(F)c3)no2)c2c1-c1ccccc1OC2 | -29% | x | x | x | x
CCCCNc1oc(/C=C/c2ccc(OC)c(OC)c2)nc1C#N | -9% | x | x | x | x
O=C(CSc1nnnn1-c1ccccc1)N1CCNC1=O | -16% | 8% | -2% | 2% | 13%
FC(F)(F)c1ccc(CN2CCCCCC2)cc1 | -30% | 10µM* | 1% | -7% | -2%
Cc1[nH]c(C)c(S(=O)(=O)NCCC(=O)NCc2ccc(F)cc2)c1C(=O)N1CCCC1 | -20% | x | x | x | x
Cc1ccc2nc(-c3cccc(-c4nc5ccc(C)cc5o4)n3)oc2c1 | x | x | -3% | x | 50µM*
O=C(COC(=O)C1CC(=O)N(Cc2ccco2)C1)c1ccc(OC(=O)c2ccco2)cc1 (configuration not stated) | -21% | 8.9µM* | -1% | 13µM* | u
O=S(=O)(Nc1nc2ccccc2nc1NCc1ccccc1)c1cccs1 | -58% | x | x | x | x
Cc1cc(N2C(=O)C(O)=C(C(=O)c3ccco3)C2c2cccc(O)c2)no1 (configuration not stated) | u | u | 5% | -14% | 8%
Cc1ccccc1CN1CCC2(CC1)OC(=O)N(Cc1ccc(O)cc1)C2(C)c1ccccc1 (configuration not stated) | -2% | x | x | x | x
O=C(NCC1CCCCN1)c1cc(OCC(F)(F)F)ccc1OCC(F)(F)F (configuration not stated) | 1.5µM*! | 15%[59 µM] | -4% | 14% | -16%
O=C1NN(c2ccccc2)C(=O)/C1=C/c1coc2ccccc2c1=O | u | u | 1% | -6% | 40µM*
CCN(CC)CCCNC(=O)c1ccc(OCC(=O)Nc2ccccc2C(F)(F)F)c(OC)c1 | -20% | 60% | -4% | 0% | 1%
COc1ccc(-c2ccc(/C=C3/C(=N)N4C=CSC4=NC3=O)o2)c([N+](=O)[O-])c1 | -10% | u | -2% | -18% | -3%
CC(C)Nc1nc(NC(C)C)nc(NS(=O)(=O)c2ccc(N)cc2)n1 | 0% | -22%[59 µM] | -3% | 7% | 2%
SMILES | 12-LOX inh | G9a inh | GRP78 ERSR act | Sfp PPTase inh | VDR inh
Cc1ccccc1C(=O)Nc1nnc2n1CCS2 | 1% | 8.9µM* | 2% | x | 8%
O=C(O)C1CCCCC1C(=O)Nc1ccccc1Nc1ccccc1 (configuration not stated) | 38% | u | -2% | 0% | -7%
CC1OC23CCCCC2C(C#N)(C(=N)O3)C1(C#N)C#N (configuration not stated) | -8% | 12%[59 µM] | -5% | -7% | 0%
C=C(C)C(=O)Oc1ccc(N2C(=O)CCC2=O)cc1 | 15% | x | 3% | -7% | -14%
Cc1cc(C(=O)Nc2sc(C)c(-c3ccc(F)cc3)c2C(N)=O)no1 | -22% | -47%[59 µM] | 1% | -1% | 1%
COc1cccc2ccn(CC(=O)NC(C)c3ccccc3)c12 (configuration not stated) | -2% | x | x | x | x
COc1cccc(OC)c1OCc1cc(C2C3CCCC=C3C(C#N)=C(N)C2(C#N)C#N)c(C)cc1C (configuration not stated) | u | x | 0% | 56µM* | u
Cc1cccc(N(C(=O)c2snc(C(N)=O)c2N)C(C(=O)NCC2CCCO2)c2ccc(N(C)C)cc2)c1C (configuration not stated) | -19% | 50µM* | 4% | -8% | -8%
O=C(CSc1nc2cc(Cl)ccc2s1)NC1CCCC1 | 20% | x | x | x | x
CC(C)c1ccc(NC(=S)NN2C(C)CCCC2C)cc1 (configuration not stated) | 28µM* | 18% | 0% | 10% | 7%
Cc1cc(NS(=O)(=O)c2ccc(NC(=S)NC(=O)c3ccc(Cl)cc3Cl)cc2)no1 | 32µM* | -35%[59 µM] | -3% | 11% | 5%
Clc1ccccc1-c1csc(NC2CC2)n1 | -21% | x | x | x | x
Cc1cc(C)n2cc(CSc3nc4ccccc4[nH]3)nc2n1 | 9% | 20µM* | -2% | 10% | -22%
Cc1ccc2nc(-c3ccc(NC(=O)c4cccc([N+](=O)[O-])c4C)cc3)oc2c1 | -14% | x | x | x | x
CC(C)(C)c1ccc(-c2cc(C[C@H]3CNCC[C@H]3CC(=O)NCc3ccc(F)cc3)no2)cc1 | 22µM* | x | x | x | x
CCCCn1c(=O)[nH]c(=O)c2c1nc(-c1ccc(-c3ccccc3Br)o1)n2CC | u | 10µM* | -3% | 14µM* | -10%
COc1ccc(-c2cc3ccc(OCC(=O)OC(C)C)cc3oc2=O)cc1 | 5% | x | x | x | x
CC(c1ccccc1)N1CCn2c(nc3cc(NC(=O)NC4CCCCC4)ccc32)C1 (configuration not stated) | -25% | 35µM* | 3% | -6% | -6%
c1cnc2nc(-c3ccc4c(c3)OCO4)cn2c1 | 5% | -1% | -3% | 11% | 1%
COc1cccc(-c2noc(Nc3ccc(OC)c(OC)c3)n2)c1 | 3% | x | x | x | x
COc1ccc2c(c1)NC(c1cc(Cl)cc(Cl)c1O)c1cccn1-2 (configuration not stated) | 32µM* | u | -2% | 4% | 2%
COC(=O)C(NC(C)=O)(Nc1sc2c(c1C(N)=O)CCCC2)C(F)(F)F (configuration not stated) | 1% | 8.9µM* | -1% | -4% | 14%
CCCN(CCC(=O)Nc1cc(OC)cc(OC)c1)CC1CC1 | u | 45µM* | 0% | u | -6%
O=C(O)c1ccc(NS(=O)(=O)c2cccc(C(=O)Nc3ccc(Br)cc3)c2)cc1 | -22% | 20%[0.501 µM] | -4% | 18% | -3%
COc1cc(/C=C2\CCC/C(=C\c3ccc(O)c(OC)c3)C2=O)ccc1O | u | 45µM* | -15% | -7% | 25µM*!
COc1ccc(-c2csc3nc(-c4cccnc4)nc(Cl)c23)cc1OC | -21% | u | -2% | 25µM* | u
CCCCn1c(=N)n(CC(=O)c2ccc([N+](=O)[O-])cc2)c2ccccc21 | u | 40µM* | x | 56µM* | x
FC(F)(F)c1ccc(/C=N/N2CCN(Cc3cccc4ccccc34)CC2)cc1 | 0% | -12% | -5% | 14% | -14%
Cc1cccc(C)c1NC(=O)CNC(=O)CCc1ncc(-c2ccccc2F)o1 | -10% | x | x | x | x
